In PubChem BioAssay AID1851 (National Center for Advancing Translational Sciences (NCATS), 2009) one finds activity, negative = inhibition and AC50 data, which are given here for 98 molecules.

SMILES strings stand for the structures. In all, about 16,000 compounds went through this assay and about 5,800 (36%) were called active. Not shown: some 23% with an inconclusive outcome. The list shows a part of the results. Values without a mark were called inactive. The call rests on the fitted dose curve; in most records, active means well fitted curve in the direction sought with a large enough effect; inconclusive means small, poorly fitted or top-dose-only effect, or effect the other way; inactive means no such curve, though single readings can be large or run the other way.
On the % scale 0 is the no-effect control and ±100 the full control effect.

For this assay, the target named is Cytochrome P450 2C19 (Homo sapiens) (UniProt P33261). The experiment in a line: Cytochrome panel assay with activity outcomes. Conditions: recombinant CYP, pro-luciferin dealkylation, luminescence, p450-cyp2c19; series mostly up to 57.1 µM.
Cytochrome P450 2C19 (Homo sapiens), sequence (P33261 whole entry, looked up): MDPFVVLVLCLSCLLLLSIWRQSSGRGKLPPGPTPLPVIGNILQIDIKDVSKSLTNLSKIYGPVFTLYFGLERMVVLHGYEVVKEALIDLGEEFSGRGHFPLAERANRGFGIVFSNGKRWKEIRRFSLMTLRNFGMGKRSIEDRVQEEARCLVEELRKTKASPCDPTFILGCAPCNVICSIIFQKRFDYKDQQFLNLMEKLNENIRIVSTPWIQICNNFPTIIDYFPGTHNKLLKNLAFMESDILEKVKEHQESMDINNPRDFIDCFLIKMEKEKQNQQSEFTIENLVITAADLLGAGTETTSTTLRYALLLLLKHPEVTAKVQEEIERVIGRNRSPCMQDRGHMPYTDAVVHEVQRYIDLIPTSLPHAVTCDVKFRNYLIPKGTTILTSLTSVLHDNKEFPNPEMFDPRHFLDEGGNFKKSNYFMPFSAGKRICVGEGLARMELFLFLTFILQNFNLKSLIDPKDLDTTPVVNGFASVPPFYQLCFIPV
`O=C1CSC2(CCN(CCCN3c4ccccc4Sc4ccc(Cl)cc43)CC2)N1`: the activity, negative = inhibition was -35% [at 11.4 µM].

For `COc1cc(OC)c(C2C(C(=O)O)c3ccccc3C(=O)N2C)cc1OC` (stereo not drawn), the AC50 entry was “inactive”.

As to `Cc1cc2c(cc1C)-c1nnc(-c3ccc4ccccc4n3)n1C(C)(C)C2`, the AC50 result is “inactive”.

As to `O=C1C2CCCN2C(c2ccc(F)cc2)N1c1nccs1` (stereo not drawn), the half-maximal activity concentration (AC50) is 14.1 µM (active).

As to `Cc1cc(=O)[nH]c(-n2[nH]c(C)cc2=O)n1`, the AC50 result was “inactive”.

As for `C=C1c2cccc(O)c2C(O)=C2C(=O)[C@@]3(O)C(O)=C(C(N)=O)C(=O)[C@@H](N(C)C)[C@@H]3[C@@H](O)[C@H]12`, the activity, negative = inhibition was -9.19% [at 25.6 µM].

As to `CCCCOc1ccccc1N`, the half-maximal activity concentration (AC50) was 14.1 µM (active).

Consider `C[C@@]12CC(=O)[C@@H]3[C@@H](CCC4=CC(=O)CC[C@]43C)[C@@H]1CC=C2CC(=O)O`, for which the activity, negative = inhibition is 30.4% [at 11.4 µM].

For the molecule `O=[N+]([O-])c1ccc(CSc2ncnc3c2ncn3[C@@H]2O[C@@H](CO)[C@@H](O)[C@H]2O)cc1`, the AC50 entry was “inactive”.

`CC(C)NC(=O)N1CCCC2(CCN(S(=O)(=O)c3ccccc3)CC2)C1`: the AC50 entry was “inactive”.

Take `CCNc1ncc2nc(C)c(=O)n(Cc3cccc(OC)c3)c2n1`: the AC50 is 10 µM (active).

Consider `CC1CCC(C(C)C)C(OCC(O)CN2CCN(Cc3ccccc3)CC2)C1` (stereo not drawn), for which the AC50 was 3.55 µM (active).

For the molecule `Cc1cc(CNC(=O)[C@@H]2C[C@H]2[C@@H](NP(=O)(c2ccccc2)c2ccccc2)c2ccccc2)nn1C`, the AC50 result was “inactive”.

Turning to `COCCNc1ncnc2ccc(-c3ccccc3C(F)(F)F)cc12`, the half-maximal activity concentration (AC50) is 6.31 µM (active).

As to `COc1ccccc1CN1CC[C@@]2(CCCN(S(=O)(=O)c3ccccc3)C2)C1`, the AC50 result was “inactive”.

As for `COc1cccc(OCCCOc2ccccc2C(C)C)c1`, the half-maximal activity concentration (AC50) is 3.16 µM (active).

For the molecule `O=C(CSc1cccc2cccnc12)OCC(=O)c1ccccc1`, the AC50 is 10 µM (active).

Regarding `Cc1csc(NC(=O)Cc2c[nH]c3ccccc23)n1`, the half-maximal activity concentration (AC50) is 7.08 µM (active).

For the molecule `COc1ccc(-c2ccc(C(=S)N3CCN(C(C)=O)CC3)o2)cc1`, the AC50 was 15.8 µM (active).

With `NC[C@H]1O[C@H](n2cnc3c(N)ncnc32)C[C@@H]1O`, the activity, negative = inhibition is 7.59% [at 11.4 µM].

Consider `CS(=O)(=O)N1CCC2(CCN(Cc3nccs3)CC2)CC1`, for which the AC50 entry is “inactive”.

With `CN(N=O)C(=O)N[C@H]1[C@@H](O)[C@H](O)[C@H](CO)O[C@@H]1O`, the AC50 entry was “inactive”.

On to `CN1CCC2(CC1)CCN(C(=O)c1ccncc1)CC2`, for which the AC50 result is “inactive”.

Consider `O=S(=O)(c1ccccc1)N1CN2CN(C1)CN(S(=O)(=O)c1ccccc1)C2`, for which the activity, negative = inhibition is -18.2% [at 11.4 µM].

Regarding `c1ccc(CNc2ncncc2-c2ccoc2)cc1`, the AC50 is 10 µM (active).

As to `Cc1cccc(Cn2cnc3c(NS(C)(=O)=O)c(C)c(C)cc32)c1`, the AC50 is 3.98 µM (active).

Take `CC(C)OC(=O)c1cc2ccccc2oc1=O`: the AC50 was 15.8 µM (active).

As to `N#Cc1cccc(-c2nc(NCc3ccccc3)c3ccccc3n2)c1`, the AC50 is 6.31 µM (active).

For `CC(=O)c1ccc(N2CCC(c3cc(-c4ccc(Cl)cc4)n[nH]3)CC2)c([N+](=O)[O-])c1`, the concentration at half-maximal activity (AC50) is 0.501 µM (active).

With `Cc1noc(C)c1-c1nc(N2CCN(C)CC2)c2ccccc2n1`, the AC50 entry was “inactive”.

For `O=S(=O)(NCc1cn2ccsc2n1)c1ccc(Oc2ccccc2)cc1`, the AC50 is 10 µM (active).

Turning to `COc1ccc(C(C(=O)NC2CCCC2)N(Cc2ccc(F)cc2)C(=O)c2ccn[nH]2)cc1OC` (stereo not drawn), the AC50 is 10 µM (active).

In the case of `NC(=O)NC(=O)[C@H]1CCCC[C@@H]1C(=O)O`, the activity, negative = inhibition is 12.1% [at 11.4 µM].

With `Cc1nc2ccccc2n1CC(=O)N/N=C\C=C\c1ccccc1`, the half-maximal activity concentration (AC50) was 7.08 µM (active).

Consider `CCN(CC)CCNC(=O)c1cc(S(C)(=O)=O)ccc1OC`, for which the AC50 result was “inactive”.

`C[n+]1ccccc1/C=N\O`: the AC50 result is “inactive”.

For `O=C(COC(=O)c1ccccc1Nc1cccc(C(F)(F)F)c1)NCc1ccco1`, the AC50 was 2 µM (active).

For the molecule `CCCCC(C=O)NC(=O)C(CC(C)C)NC(=O)OCc1ccccc1` (stereo not drawn), the concentration at half-maximal activity (AC50) is 10 µM (active).

With `O/N=C/c1cc(Cl)ccc1OCc1cccc2ccccc12`, the AC50 is 1.58 µM (active).

`CC(C)CO/N=C1/C[C@@H](O)[C@@H](O)[C@@H]2[C@@H]3C(=O)N(C[C@@H]4CCCO4)C(=O)[C@H]3CC[C@H]12`: the activity, negative = inhibition is 24.8% [at 11.4 µM].

Take `Clc1cccc(Nc2ncnc3ccc(Br)cc23)c1`: the AC50 was 5.01 µM (active).

On to `COc1cccc(-c2nc(Nc3ccncc3)c3ccccc3n2)c1`, for which the concentration at half-maximal activity (AC50) was 3.16 µM (active).

For `COc1ccc([N+](=O)[O-])cc1NC(=O)CC(C)c1ccccc1` (stereo not drawn), the AC50 is 3.55 µM (active).

`CC(C)NC[C@@H](O)COc1ccc(COCCOC(C)C)cc1`: the AC50 result is “inactive”.

Consider `COc1ccc2[nH]cc(CCNc3ncncc3-c3cccnc3)c2c1`, for which the AC50 is 3.16 µM (active).

Regarding `O=C1C(SCCO)=C(SCCO)C(=O)c2ccccc21`, the half-maximal activity concentration (AC50) was 0.0794 µM (active).

Regarding `O=c1c(-c2ccc(F)cc2)nc2cncnc2n1C1CC1`, the AC50 result was “inactive”.

With `COc1ccccc1CNc1ncnc2ccc(-c3cccc(NS(C)(=O)=O)c3)cc12`, the concentration at half-maximal activity (AC50) was 15.8 µM (active).

With `COCC(=O)N1CCC2(CCCN(C(=O)Nc3cccc(F)c3)C2)CC1`, the AC50 result is “inactive”.

Regarding `CCN(C(=O)CSc1nc2cc(C(=O)OC)ccc2c(=O)n1Cc1ccco1)c1cccc(C)c1`, the AC50 was 1.41 µM (active).

For the molecule `N#Cc1c(N)nc2c(c1-c1cccc(O)c1)CCCCCC2`, the half-maximal activity concentration (AC50) was 7.08 µM (active).

Consider `COc1ccc(-c2noc(N(C)CC(=O)Nc3cccc(C(F)(F)F)c3)n2)cc1`, for which the AC50 is 4.47 µM (active).

As for `Cc1ccc(S(=O)(=O)O[C@@H]2[C@H]([C@@H]3COC(C)(C)O3)O[C@H]3OC(C)(C)O[C@@H]32)cc1`, the activity, negative = inhibition is 45.2% [at 11.4 µM].

As to `CS(=O)(=O)N1CCC2(CC1)CN(C(=O)Nc1cccc(C#N)c1)C2`, the AC50 result was “inactive”.

With `COc1cccc2c1[C@@H]1CN(CCCCn3c(=O)[nH]c4c(sc5ncc(-c6ccccc6)nc54)c3=O)C[C@H]1CO2`, the AC50 result was “inactive”.

Turning to `O=C(CN1CCN(c2ccc(Cl)cc2)CC1)Nc1ccc(F)c(F)c1`, the AC50 was 7.94 µM (active).

`CCNc1ncc2nc(-c3cccs3)c(=O)n(Cc3cccc(OC)c3)c2n1`: the AC50 result was “inactive”.

As for `CCC(Sc1ncccc1C(=O)O)C(=O)N1CCOCC1` (stereo not drawn), the AC50 entry was “inactive”.

`CCNc1ncc2nc(-c3cccs3)c(=O)n(C)c2n1`: the AC50 result was “inactive”.

`COc1ccc(S(=O)(=O)N2CCc3ccccc3C2)cc1OC`: the half-maximal activity concentration (AC50) is 0.447 µM (active).

`Cc1oc(-c2ccccc2Cl)nc1CSCC(=O)NC1CC1`: the concentration at half-maximal activity (AC50) is 14.1 µM (active).

Regarding `Cn1c(N)c(C(=O)CSc2ccc3c(c2)OCCO3)c(=O)n(C)c1=O`, the half-maximal activity concentration (AC50) was 5.62 µM (active).

For `COC(=O)N[C@H](c1ccccc1)[C@@]1(C)C[C@@H]1[C@@H](C)C(=O)Nc1ccc2ccccc2c1`, the AC50 is 3.16 µM (active).

On to `O=C(Cn1c(SCC(=O)N2CCc3ccccc3C2)nc2ccccc21)NC1CCCC1`, for which the concentration at half-maximal activity (AC50) is 10 µM (active).

Consider `CCCCN1C(=O)C(NC(=O)C2CC2)(C(F)(F)F)C2=C1CC(C)(C)CC2=O` (stereo not drawn), for which the AC50 is 20 µM (active).

`CC(=O)Nc1cccc(N2C(=O)CCC2=O)c1`: the AC50 result was “inactive”.

Turning to `CC(C)(C)c1ccc(C(=O)c2c[nH]c(C(=O)NCCCn3ccnc3)c2)cc1`, the AC50 was 0.1 µM (active).

With `CC(C)NC(=O)N1CCCC2(CCN(C(=O)c3cc(C(F)(F)F)cc(C(F)(F)F)c3)CC2)C1`, the AC50 entry was “inactive”.

With `CNCCCCCCCCSc1nc(C(C)C)ccc1C(=O)c1cccs1`, the AC50 was 15.8 µM (active).

Take `CCOC(=O)C1=C[C@@]2(CC)CCCN3CCc4c(n1c1ccccc41)[C@H]32`: the AC50 entry was “inactive”.

Turning to `CC[N+](CC)(CC(=O)Nc1c(C)cccc1C)Cc1ccccc1`, the AC50 entry was “inactive”.

As to `O=C(N/N=C/c1ccccn1)c1ccco1`, the AC50 result was “inactive”.

As for `COc1ccc(CNC(C)(C)C)cc1Cl`, the AC50 result is “inactive”.

Regarding `Nc1nc2c(ncn2COC(CO)CO)c(=O)[nH]1`, the AC50 entry was “inactive”.

Regarding `COCCn1c(=O)c(-c2cccc(Cl)c2)nc2cncnc21`, the AC50 entry is “inactive”.

With `COc1ccc(C(=O)N2CCC3(CC2)CCN(c2ncccn2)CC3)cc1`, the AC50 result was “inactive”.

`CC(C)(C)c1cccc(Oc2nn[nH]n2)c1`: the AC50 was 7.94 µM (active).

As to `CCOC(=O)CSc1nc2ccccc2c(=O)n1CC1CCC(C(=O)NCc2ccco2)CC1` (stereo not drawn), the AC50 is 7.08 µM (active).

On to `COc1cc(CNCc2cccs2)cc(Br)c1OC`, for which the concentration at half-maximal activity (AC50) was 2.51 µM (active).

As to `N#C/C(=C/c1cccc(C(F)(F)F)c1)c1nc(CCN2C(=O)c3ccccc3C2=O)cs1`, the concentration at half-maximal activity (AC50) was 3.16 µM (active).

Consider `COc1ccc(/C(O)=C2\C(=O)C(=O)N(c3cc(C)on3)C2c2ccc(OC)c(OC)c2)cc1OC` (stereo not drawn), for which the AC50 entry was “inactive”.

`CS(=O)(=O)N1CCC[C@@]2(CCN(c3ncccn3)C2)C1`: the AC50 result was “inactive”.

As for `Cc1noc(C)c1-c1nc(N2CCOCC2)c2ccccc2n1`, the AC50 result is “inactive”.

Turning to `CS(=O)(=O)Nc1cccc(-c2nc(NCc3cccs3)c3ccccc3n2)c1`, the half-maximal activity concentration (AC50) is 10 µM (active).

`COc1ccc(CNC(=O)c2csc(Cc3ccc(Cl)cc3)n2)cc1`: the half-maximal activity concentration (AC50) was 2.51 µM (active).

On to `O=C(OCc1nnc(-c2ccccc2)o1)c1ccc2c(c1)OCCO2`, for which the AC50 is 8.91 µM (active).

As for `O=C(NCc1ccco1)C(c1ccccc1)N(C(=O)Cc1cccs1)c1ccccc1F` (stereo not drawn), the AC50 was 3.16 µM (active).

Consider `COc1ccc(CNc2nc3ccccc3n2Cc2ccccc2)cc1OC`, for which the AC50 is 7.94 µM (active).

With `CC(=O)O[C@@H](C)C[N+](C)(C)C`, the AC50 result was “inactive”.

For `CC(NC(=O)OCc1ccccc1)C(=O)NCC1CCCO1` (stereo not drawn), the AC50 result is “inactive”.

With `Cc1cnn(-c2cc(N/N=C/c3ccccc3)ncn2)c1`, the AC50 result is “inactive”.

`CSC1=C(C#N)C(c2ccccc2Cl)C2=C(N1)c1ccccc1C2=O` (stereo not drawn): the AC50 was 0.355 µM (active).

`CC(C)N1CCC(=NNC(=O)c2ccc(Br)o2)CC1`: the AC50 entry was “inactive”.

Turning to `COCCn1c(=O)c(-c2ccc(OC)cc2)nc2cnc(Nc3cccc(OC)c3)nc21`, the AC50 entry was “inactive”.

With `COc1ccc(C(=O)Nc2ccc(OCC(F)(F)C(F)F)c(C(F)(F)F)c2)cc1OC`, the concentration at half-maximal activity (AC50) was 14.1 µM (active).

As to `CC(C)NCCOCCSc1ccc(Cl)cc1`, the AC50 is 15.8 µM (active).

Regarding `CO[C@@H]1COC(=O)[C@H](C)NC(=O)[C@@H](C)COC(=O)CCC[C@H]1C`, the activity, negative = inhibition was 15.2% [at 11.4 µM].

For the molecule `COc1ccc(-c2ccc(=N)n(CCCC(=O)O)n2)cc1`, the AC50 was 0.158 µM (active).

The term AC50 denotes the concentration giving half of the maximal activity seen.
